Data as given in PubChem BioAssay.
Potency and affinity values are given separately. Inconclusive results are not listed. Active and inactive are the calls of the source. Unless noted, how the calls were made is not given here.

Experiments:
[1] = PAX8 transcriptional activity inhibition in RMG-I – RMG-I cells, luciferase, cherry-pick, dose response (AID 687027;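 active means every replicate test run called active, with the signal dropping as expected and potency within twice the top valid dose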)
[2] = RMG-1 ovarian cancer cell viability loss – cherry-pick, dose response (AID 687029;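 active means signal drop whose fitted half-maximal concentration is at most twice the top valid dose, in every test run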;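 further: cells exposed to compound for 96 hours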)
[3] = IOSE-T80 viability loss, PAX8-independent line – cell-based, cherry-pick, selectivity assay for PAX8 inhibitor project, dose response (AID 687032;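 active means fitted half-maximal concentration for viability loss no higher than twice the top valid dose, in every repeat run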;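 further: cells exposed to compound for 96 h before reading; 0% = neutral control wells and -100% = 2 µM mitoxantrone kill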)
[4] = CMV-driven luciferase expression suppression in HEK293 – cell-based, luminescence, dry powder, counter-screen for Pax8 inhibitor project, dose response (AID 743020;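 active means signal-lowering compounds whose fitted half-maximal concentration is at or below twice the top tested dose in every run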;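 further: HEK293 cells stably expressing the CMV luciferase reporter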)
[5] = general cell-killing toxicity readout – plate reader, dry powder samples, cytotoxicity control for PAX8 inhibitor project, dose response (AID 743021)
[6] = IGROV1 cell killing – plate reader, dry powder samples, PAX8 inhibitor project, dose response (AID 743043);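 further: more negative means fewer viable cells or more cytotoxicity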
[7] = OVCAR-3 cell viability loss – plate reader, dry powder samples, PAX8 inhibitor project, dose response (AID 743044); settings: max activity: at 35 µM, hits give low values unless noted
[8] = toxicity toward immortalized ovarian surface epithelium – cell-based, plate reader, dry powder samples, cytotoxicity control for PAX8 inhibitor project, dose response (AID 743045);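 further: 0% = neutral control median and -100% = positive control median; more negative values mean more cell killing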
[9] = A2780 cell killing – plate reader, dry powder samples, cytotoxicity control, dose response (AID 743046);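 further: 0% = neutral control wells and -100% = cytotoxic reference compound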
[10] = OVCAR8 cell viability loss – plate reader, dry powder samples, PAX8 project, dose response (AID 743197)

Measured: max activity

C[C@@H]1CN([C@@H](C)CO)C(=O)c2cc(NS(=O)(=O)c3ccc(Cl)cc3)ccc2O[C@@H](C)CCCCO[C@H]1CN(C)C
inactive: [1] | [2] | [3] | [4] | [5] | [6] | [7] -14.3% | [8] | [9] | [10]

O=C(NC1CCCCC1)C(c1ccc(F)cc1)N(Cc1ccco1)C(=O)CN1C(=O)c2ccccc2S1(=O)=O (stereo not drawn)
inactive: [1] | [2] | [3] | [4] | [5]

C[C@H](O)C#Cc1ccc([C@@H]2[C@@H](CO)N3CCCCN(S(=O)(=O)c4ccccc4)C[C@H]23)cc1
inactive: [1] | [2] | [3] | [4] | [5] | [6] | [7] 11.5% [at 0.26 µM, hits give low values] | [8] | [9] | [10]

O=C(C[C@H]1C[C@H]2c3cc(NS(=O)(=O)c4ccc(F)cc4)ccc3O[C@H]2[C@H](CO)O1)NCc1ccc(-c2ccccc2)cc1
inactive: [1] | [2] | [3] | [4] | [5] | [6] | [7] 10.6% [at 1 µM, hits give low values] | [8] | [9] | [10]

O=C(C[C@H]1C[C@@H]2c3cc(NC(=O)C4CCOCC4)ccc3O[C@@H]2[C@@H](CO)O1)NCc1ccc(Oc2ccccc2)cc1
inactive: [1] | [2] | [3] | [4] | [6] | [7] -14.4% [at 4.2 µM, hits give low values] | [8] | [9] | [10]

Cc1ccc(-c2ccc([C@@H]3[C@@H]4CN(Cc5ccccc5F)C[C@H]3N4)cc2)cc1
inactive: [1] | [2] | [3] | [4] | [7] -28% | [8] | [10]

COc1ccc(-c2cn(CC[C@H]3CC[C@H](NC(=O)Cc4ccccn4)[C@@H](CO)O3)nn2)cc1
inactive: [1] | [2] | [3] | [4] | [5] | [6] | [7] -17.4% | [8] | [9] | [10]

COc1ccccc1NC(=O)N1CCCCN2[C@H](CO)[C@H](c3ccc(-c4ccc(C)cc4)cc3)[C@H]2C1
inactive: [1] | [2] | [3] | [4] | [5] | [6] | [7] 15.5% [at 1 µM, hits give low values] | [8] | [9] | [10]

COC(=O)CN1C(=S)N(C)C(=O)C1CC(=O)Nc1ccccc1 (stereo not drawn)
inactive: [1] | [2] | [3] | [4] | [5]

Fc1cccc(CN2C[C@@H]3N[C@H](C2)C3c2ccc(-c3ccccc3)cc2)c1 (stereo partly drawn)
inactive: [1] | [2] | [3] | [4] | [5] | [8]

C[C@H]1CCCCO[C@@H](CN(C)Cc2ccc(C(=O)O)cc2)[C@@H](C)CN([C@@H](C)CO)C(=O)c2cc(NS(=O)(=O)c3ccc(Cl)cc3)ccc2O1
inactive: [1] | [2] | [3] | [4] | [5] | [6] | [7] 4.48% | [8] | [9] | [10]

C[C@H]1CN([C@@H](C)CO)C(=O)c2cccc(NC(=O)Nc3ccc(C(F)(F)F)cc3)c2O[C@H]1CN(C)C(=O)NC1CCCCC1
inactive: [1] | [2] | [3] | [4] | [5] | [6] | [7] -14.7% [at 8 µM, hits give low values] | [8]

O=C(C[C@@H]1C=C[C@H](NC(=O)Nc2ccc(C(F)(F)F)cc2)[C@H](CO)O1)NCCN1CCCC1
inactive: [1] | [2] | [3] | [4] | [5] | [6] | [7] 7.59% [at 2.1 µM, hits give low values] | [8] | [9] | [10]

COc1cccc(-c2ccc(C3[C@@H]4CN(Cc5cccc(F)c5)C[C@H]3N4)cc2)c1 (stereo partly drawn)
inactive: [1] | [2] | [3] | [4] | [5] | [9] | [10]

COc1ccc(-c2cn(CC[C@H]3CC[C@@H](NC(=O)Cc4ccccn4)[C@H](CO)O3)nn2)cc1
inactive: [1] | [2] | [3] | [4] | [5] | [6] | [7] 35.1% [at 2.1 µM, hits give low values] | [8] | [10]

C[C@@H]1CN([C@H](C)CO)C(=O)c2cc(NC(=O)Cc3ccccc3)ccc2O[C@@H](C)CCCCO[C@H]1CN(C)Cc1ccc(Cl)c(Cl)c1
inactive: [1] | [2] | [3] | [4] | [5] | [6] | [8] | [9]

C[C@@H]1CN([C@H](C)CO)C(=O)c2cccc(NC(=O)Nc3ccc(C(F)(F)F)cc3)c2O[C@H]1CN(C)CC1CC1
inactive: [1] | [2] | [3] | [4] | [5] | [6] | [7] -14% [at 0.26 µM, hits give low values] | [8] | [9] | [10]

O=C(Nc1ccc(C(F)(F)F)cc1)Nc1ccc2c(c1)[C@@H]1C[C@@H](CC(=O)N3CCc4ccccc4C3)O[C@H](CO)[C@@H]1O2
inactive: [1] | [2] | [3] | [4] | [5] | [6] | [7] 19.1% [at 2.1 µM, hits give low values] | [8] | [9] | [10]

COc1ccc(-c2cn(CC[C@H]3CC[C@@H](NC(=O)Cc4ccccn4)[C@@H](CO)O3)nn2)cc1
inactive: [1] | [2] | [3] | [4] | [5] | [6] | [7] -22.3% [at 4.2 µM, hits give low values] | [8]

CN(C)C(=O)c1cccc(-c2ccccc2[C@@H]2[C@@H](C#N)N(C(=O)C3CC3)[C@H]2CO)c1
inactive: [1] | [2] | [3] | [4] | [5] | [6] | [7] 12.7% [at 0.26 µM, hits give low values] | [8] | [9] | [10]

O=C(Cc1ccccn1)N[C@H]1CC[C@H](CCn2cc(-c3ccccc3)nn2)O[C@@H]1CO
inactive: [1] | [2] | [3] | [4] | [5] | [6] | [7] -16.8% [at 16 µM, hits give low values] | [8] | [9] | [10]

CCOc1ccc(C(=O)Nc2ccc(Cc3ccncc3)cc2)cc1Br
inactive: [1] | [2] | [3] | [4] | [5]

C[C@@H]1CCCCO[C@@H](CN(C)CC2CCCCC2)[C@H](C)CN([C@H](C)CO)C(=O)c2cc(NC(=O)Nc3ccccc3)ccc2O1
inactive: [1] | [2] | [3] | [4] | [5] | [6] | [7] -37.2% [at 4.2 µM, hits give low values] | [8] | [10]

CN1[C@@H]2Cn3c(ccc(-c4ccccc4)c3=O)[C@H]1[C@@H](C(=O)NC1CCCCC1)[C@@H]2CO
inactive: [1] | [2] | [3] | [4] | [5] | [6] | [7] -24.4% | [8] | [9] | [10]

C[C@H]1CN([C@@H](C)CO)C(=O)c2cccc(NC(=O)Nc3cccc4ccccc34)c2O[C@H]1CN(C)CC1CC1
inactive: [1] | [2] | [3] | [4] | [5] | [6] | [7] -29.9% | [8] | [9] | [10]

C[C@H](O)C#Cc1ccc2c(c1)O[C@@H](CN(C)Cc1ccc(-c3ccccc3)cc1)[C@H](C)CN([C@@H](C)CO)S2(=O)=O
inactive: [1] | [2] | [3] | [4] | [5] | [6] | [7] -13.7% | [8] | [10]

O=C(Cc1ccccn1)NCC[C@@H]1CC[C@H](NC(=O)Nc2ccc(C(F)(F)F)cc2)[C@@H](CO)O1
inactive: [1] | [2] | [3] | [4] | [5] | [6] | [7] -10.6% [at 16 µM, hits give low values] | [8] | [9] | [10]

COc1ccc2c3c([nH]c2c1)[C@@H](CO)N(C(=O)C1CC1)CC31CN(Cc2nccs2)C1
inactive: [1] | [2] | [3] | [4] | [5] | [6] | [7] 23.4% [at 4.2 µM, hits give low values] | [8] | [9] | [10]

C[C@@H]1CN([C@@H](C)CO)C(=O)c2cc(NC(=O)Nc3ccccc3)ccc2O[C@@H](C)CCCCO[C@H]1CN(C)Cc1ccc(Cl)c(Cl)c1
inactive: [1] | [2] | [3] | [4] | [5] | [6] | [7] -10.5% [at 8 µM, hits give low values] | [8] | [10]

C[C@@H]1CCCCO[C@H](CN(C)C)[C@H](C)CN([C@@H](C)CO)C(=O)c2cc(NS(=O)(=O)c3ccc(Cl)cc3)ccc2O1
inactive: [1] | [2] | [3] | [4] | [6] | [7] 34.9% [at 0.26 µM, hits give low values] | [8] | [9] | [10]
